Source: PubChem BioAssay (NCI)
About 83,000 compounds went through this panel and 20% of them were active in at least one assay; those are over-represented in the sample as a whole.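 Results are percent growth after 48 hours of single-concentration exposure. 100 means growth as in untreated cells, lower positive values show inhibition; negative values down to -100 show cell death.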 The source made the active and inactive calls.

What follows are compounds tested on SK-MEL-5 melanoma (assay: NCI-60 one-dose screen, 48 h (100 = growth as untreated, 0 = no growth, -100 = all killed)). Conditions: 10 µM unless noted.
Method: Growth inhibition of the SK-MEL-5 human tumor cell line is measured as a screen for anti-cancer activity. Cells are grown in 96 well plates and exposed to the test compound for 48 hours. Compounds are tested at a single concentration, which is 10^-5 M for most compounds. The reported endpoint is percent growth (GI% or GIPRCNT), where numbers from 0 - 100% represent growth inhibition, and numbers from -100% - 0 represent cell death. For example, a value of 40 represents 60% growth inhibition. A value of 0 means no net growth occurred over the course of the experiment. A value of -40 indicates 40% of cells at the beginning of the experiment died by the end of the experiment. A value of -100 means all cells are dead at the end of the experiment.
NCI-60 Human Tumor Cell Lines Screen was performed using the standard one-dose NCI protocol, which is described in more detail at https://dtp.cancer.gov/discovery_development/nci-60/default.htm.
Compounds with GIPRCNT values below 10 were considered active. Activity score was based on GIPRCNT using the following formula: […]
Score is 0 for GIPRCNT values of 100 or above, 50 for GIPRCNT values of 0, and 100 for GIPRCNT values of -100.
For `Cc1ccc(-c2cc(-c3ccccc3)n(-c3ccccc3)n2)cc1`, the growth was 106% (inactive).
For `CC(C)C[C@H](NC(=O)/C=C/Cn1ccc2ccccc2c1=O)B(O)O`, the growth was 23.5% (inactive).
In the case of `CC(=O)Nc1ccc(C(=O)COc2ccc(/C=C3\CCc4ccccc4C3=O)cc2)cc1`, the growth is reported as 98% (inactive).
In the case of `COC(=O)N/N=C/c1coc2ccc(Cl)cc2c1=O`, the growth is reported as 106% (inactive).
With `CC(=O)Nc1cc2c3c(cccc3c1)-c1ccccc1-2` the growth was 102% (inactive).
With `COc1ccc(C(=O)COc2cccc(/C=C3\COc4ccc5ccccc5c4C3=O)c2)cc1` the growth was 67.6% (inactive).
In the case of `O=C(Nc1nn2c(-c3cc(C(F)(F)F)cc(C(F)(F)F)c3)nnc2s1)C1CCCC1`, the growth is reported as -69.6% (active).
For `O=C(Oc1ccccc1)C(Br)C(Br)c1ccccc1` (stereo not given), the growth was 106% (inactive).
`O=C(CN1CCN(c2ccc(Cl)cc2)CC1)N1CCN(c2nnc(-c3ccccc3)c(-c3ccccc3)n2)CC1` was tested, and the growth was -9.45% (active).
With `O=c1ncc(-c2ccc(C(F)(F)F)cc2)c(NC2CCCCCC2)[nH]1` the growth was 20.9% (inactive).
For `c1ccc2c(-c3nc4ccccc4[nH]3)cccc2c1`, the growth was 20.1% (inactive).
`CC1C(C)N(C(=O)CCl)c2ccccc2N1C(=O)CCl` (stereo not given) was tested, and the growth was -70.4% (active).
In the case of `COc1ccc(C(=O)/C=C/c2ccc(C)cc2)cc1OC`, the growth is reported as 74% (inactive).
`O=C(CNC(=O)c1cccc2ccccc12)Nc1ccccc1Oc1cccc(O)c1` was tested, and the growth was 26.4% [5 µM] (inactive).
For `O=C1Nc2ccc(Cl)cc2/C1=C/c1cccs1`, the growth was 85.7% (inactive).
With `CC(NC(N)=S)c1ccccc1` (stereo not given) the growth was 99.6% (inactive).
With `Cc1cccc2nnc(-c3ccccc3)n12` the growth was 110% (inactive).
For `NS(=O)(=O)c1ccc(-n2ncc3c(SCc4ccccc4)ncnc32)cc1`, the growth was 79.5% (inactive).
For `CN(C)c1ccc(-n2nc3ccccc3n2)cc1`, the growth was 75.2% (inactive).
In the case of `N#Cc1c(-c2ccccc2)cc(-c2ccccc2)n(CC(=O)O)c1=O`, the growth is reported as 40.6% (inactive).
`COc1cc(/C=C/C(=O)c2c(C)n([O-])c3ccccc3[n+]2=O)cc(OC)c1OC` was tested, and the growth was 21.3% (inactive).
`N#Cc1c(-c2ccccc2)cc(-c2ccccc2)n(CCCCCCC(=O)O)c1=O` was tested, and the growth was 99.8% (inactive).
In the case of `COc1cccc(-c2nc(-c3ccc(N)cc3)co2)c1`, the growth is reported as 85.9% (inactive).
For `CC(C)=CCCC(C)c1ccc(C)c2c1OCN(CC1CCNCC1)C2` (stereo not given), the growth was 42.2% (inactive).
For `COc1ccc(CC(=O)Nc2nn3c(-c4cc(C(F)(F)F)cc(C(F)(F)F)c4)nnc3s2)cc1`, the growth was 2.85% (active).
For `CC(C)N(Cc1ccccc1)c1c(Cl)ssc1=O`, the growth was 104% (inactive).
In the case of `CCOC(=O)C1=CCC(n2cc(C)c(=O)[nH]c2=O)O1` (stereo not given), the growth is reported as 112% (inactive).
`CC1CC=CCC1C1OCC(C)(C)CO1` (stereo not given) was tested, and the growth was 104% (inactive).
With `COP(=O)(OC)C(c1ccc(O)cc1)(c1ccc(O)cc1)c1ccc(O)cc1` the growth was 87.3% (inactive).
`COc1ccc(-c2cnc(SCC(=O)Nc3ccc(-c4nc5ccccc5s4)cc3)n2-c2ccc(OC)cc2)cc1` was tested, and the growth was 99.4% (inactive).
In the case of `Cc1[nH]ccc2cc3nc4ccccc4c3cc12`, the growth is reported as 37.8% (inactive).
For `CCC(=O)Nc1cc2c(cc1Cl)-c1ccccc1C2`, the growth was 93.5% (inactive).
`O=C1Nc2ccc(C(=O)O)c(O)c2C1=O` was tested, and the growth was 104% (inactive).
With `COc1ccc(CCN2C(=O)CCC3=C2CCCC3=O)cc1OC` the growth was 99.1% (inactive).
`COc1ccc2c(c1)sc1nc(-c3ccc(N(C)C)cc3)cn12` was tested, and the growth was 108% (inactive).
With `Cc1cc(C(=O)Nc2ccc3cc(CN4CCOCC4)ccc3n2)c(C)n1-c1ccccc1` the growth was -38.1% (active).
In the case of `COc1cc(OC)c2c(c1Cl)O[C@]1(C2=O)C(OCc2ccccc2)=CC(=O)C[C@H]1C`, the growth is reported as -75% (active).
With `CCCCCCCC[Si](OCC)(OCC)OCC` the growth was 111% (inactive).
In the case of `COc1ccc(C2CC(c3ccc4c(c3)OCO4)=NN2C=O)cc1` (stereo not given), the growth is reported as 95.9% (inactive).
For `COc1cc(/C=C2\SC(N3CCCCC3)=NC2=O)ccc1OCCCCCCOc1ccc(/C=C2\SC(N3CCCCC3)=NC2=O)cc1OC`, the growth was 10.3% (inactive).
